Hits are enriched below; roughly 12% of the tested compounds scored in any of these assays.
Cycloheximide cs: Cycloheximide Counterscreen for Small Molecule Inhibitors of Shiga Toxin; max response, %; actives 12% (n = 300,000); AID 2314, 2010; cell reporter, cycloheximide protein synthesis inhibition counterscreen; in the data active = max response mostly above about 13%, no sharp cut-off; inactive = mostly below about 14%; note: read at 38.3 µM for the half of the compounds with a filed dose
SARS PLP yeast: qHTS of Yeast-based Assay for SARS-CoV PLP; S. cerevisiae expressing SARS-CoV PLpro, growth rescue; Potency, µM (titrated, usually from 32.9 µM), hits mostly activators; actives 0.19% (n = 330,000); AID 485353, 2010; note: nearly all actives have a fitted effect of over 55% in size
Shiga inhibitor: A qHTS for Small Molecule Inhibitors of Shiga Toxin; actives 9.2% (n = 290,000); inhibition, % at 38.7 µM; Vero cells, Shiga toxin protein synthesis inhibition reporter; in the data active = inhibition mostly above about 28%, no sharp cut-off; inactive = mostly below about 43%
NS1 function inh: qHTS Assay for Inhibitors of Influenza NS1 Protein Function | Potency, µM (doses to about 46.1 µM) | actives 0.4% (n = 270,000) | AID 2326, 2010; note: actives are rising curves; nearly all actives have a fitted effect of over 50% in size
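Read-out: OD600 growth recovery of NS1-expressing budding yeast. Cells grown overnight at 30C in -URA glucose medium, washed, resuspended and diluted 1:100 in 2% galactose assay medium, pH 6.0. Same strain lacking NS1 served as positive control.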
Numbers stand for hits; . = inactive; ? = inconclusive; / = no result given; + = active, no number; [ ] = dose if it differs, or a comment. Unless noted, calls come from the whole dose curve.

SMILES | Cycloheximide cs | SARS PLP yeast | Shiga inhibitor | NS1 function inh
CCOc1ccc(NC(=O)c2cccc3ccccc23)cc1 | 18 | . | . | .
Nc1ccc2nc(NC(=O)C3CCCCC3)sc2c1 | 57 | . | 104 | .
Cc1sc2ncnc(SCC(=O)NC(=O)c3cccn3C)c2c1C | . | . | . | /
CSc1nsc(SCC(=O)Nc2cccc(NC(C)=O)c2)n1 | . | . | . | .
Oc1ccc2ccccc2c1C=Nc1ccccc1-c1nc2ccccc2[nH]1 | 43 | . | 59 | .
COC(=O)c1sc(NC(=O)C(C)C)c(C(=O)OC)c1C | 40 | . | . | .
COc1ccccc1C(=O)Nc1ccccc1C(=O)NCc1ccco1 | 32 | . | . | .
CC1C(=O)N2CCCc3cc(NC(=O)C(=O)NCCc4ccc(F)cc4)cc1c32 (stereo not drawn) | / | . | / | /
COC(=O)c1ccc(NC(=O)c2cccc(OC)c2)cc1 | 57 | . | 91 | .
CCOC(=O)c1ccc(N2CCOCC2)c(NC(=O)c2c(-c3ccccc3)noc2C)c1 | . | . | . | .
Cc1cc(C)n2nc(-c3ccc(Br)cc3)cc2n1 | 26 | . | / | .
Cc1scc(C(=O)N/N=C/c2ccc(OC(C)C)cc2)c1C | 44 | . | 115 | .
COc1ccc(C(=O)NCC(=O)OCC(=O)Nc2sccc2C#N)cc1OC | 22.3 | . | 36.1 | /
COCCCNC(=S)N/N=C/c1ccccc1O | 44 | . | 52 | .
CCCCCCCCCCCCCC[C@@H](O)[C@@H](O)[C@H](CO)NC(C)=O | . | / | . | /
O=S(=O)(c1ccc(Br)s1)N1CCN(c2ccnc3cc(Cl)ccc23)CC1 | 15 | . | . | .
CC(C)c1ccc(C(=O)NC(=S)NCc2cccnc2)cc1 | 16 | . | + | .
O=C(Nc1ccc(N2CCCCC2)cc1)c1ccc(F)cc1 | 52.0 | . | 76.6 | .
COc1ccc(C(=O)/C=C/c2ccccc2)c(OC)c1 | 31.7 | . | 54.2 | .
Cc1ccccc1NC(=O)CCCCCN1C(=O)[C@@H]2Cc3ccccc3CN2C1=O | . | . | . | .
O=C(c1cc2cc(Cl)ccc2[nH]1)N1CCN(c2ccc(F)cc2)CC1 | . | . | . | .
O=C(c1ccccc1)n1nc(-c2ccccc2)nc1NCc1ccco1 | . | . | . | .
Cc1ccc(N2CCN(S(=O)(=O)c3ccc(Cl)s3)CC2C)cc1 (stereo not drawn) | 15 | . | 22 | .
O=C(CSc1ncnc2sc3c(c12)CCCC3)c1ccccc1 | . | . | . | .
COc1cccc(NC(=S)Nc2ccc(O)cc2)c1 | 32.1 | . | 79.1 | .
SMILES | Cycloheximide cs | SARS PLP yeast | Shiga inhibitor | NS1 function inh
COc1ccccc1NC(=O)N(Cc1ccccc1)c1ccccn1 | . | . | 32 | .
O=C1NC(c2ccccc2O)Nc2ccccc21 (stereo not drawn) | . | . | . | .
Cc1csc(NC(=O)c2nc3nccc(C)n3n2)n1 | 18 | . | 72 | .
COc1ccc(OC)c(C2C(C(=O)c3cccs3)=C(O)C(=O)N2c2cc(C)on2)c1 (stereo not drawn) | 34.8 | . | 90.1 | ?
COc1cc(/C=C/C(=O)OCC(=O)Nc2cc(S(=O)(=O)N(C)C)ccc2Cl)ccc1O | . | . | . | .
N#CCn1cnc2sc(-c3ccccc3)cc2c1=O | 26.8 | . | . | .
O=C(c1cccc(C(F)(F)F)c1)C1CCCN(C(=O)CCCN2CCCC2=O)C1 (stereo not drawn) | . | . | . | .
O=C1C2CCCN2C(=O)N1CCCCN1CCN(c2ccc(F)cc2)CC1 (stereo not drawn) | . | . | . | .
CCOC(=O)c1ccc(-c2ccc3c(c2)CCC3)nc1C | 29 | . | 93 | .
O=C(NC(=S)Nc1ccc(N2CCOCC2)cc1)c1ccccc1 | . | . | . | /
CC(=O)Nc1nnc(SCC(=O)NC2CCCC2)s1 | . | . | . | .
COc1ccc(-c2[nH]ncc2/C=N\NC(=O)c2ccc(C(C)(C)C)cc2)cc1OC | 21.3 | . | 76.0 | .
COc1ccc(NC(=O)c2ccc(-c3ccc(C)c4ccccc34)o2)cc1 | . | . | . | .
O=C1CC(c2ccccc2)=Nc2ccccc2N1 | . | .[6.58 µM] | . | .
CCN(CC)S(=O)(=O)c1ccc(Cl)c(NC(=O)COC(=O)/C=C/c2ccc(O)c(OC)c2)c1 | . | . | . | .
CCO[C@@H]1OC(C(=O)N2CCN(Cc3ccccc3)CC2)=C[C@H](c2coc3ccccc3c2=O)[C@H]1CCCO | . | . | . | .
